Our source for the binding signal values is paper PMC7862700, “An all-to-all approach to the identification of sequence-specific readers for epigenetic DNA modifications on cytosine”.

What all share (assay): DAPPL (digital affinity profiling via proximity ligation, sequencing); 10 mM Tris-HCl pH 7.5, 50 mM NaCl, 1 mM DTT, 4% glycerol, room temperature, 30 min; GST-TFs on glutathione beads, 16-mer random dsDNA library, 0.1% formaldehyde crosslink after washing; high values mean tight binding
Holding throughout (conditions): protein: recombinant; tags: N-terminal GST; dsDNA, one strand shown

One experiment has as its target T1, FLI1 (Homo sapiens, UniProt Q01543 1-452).
T1 sequence: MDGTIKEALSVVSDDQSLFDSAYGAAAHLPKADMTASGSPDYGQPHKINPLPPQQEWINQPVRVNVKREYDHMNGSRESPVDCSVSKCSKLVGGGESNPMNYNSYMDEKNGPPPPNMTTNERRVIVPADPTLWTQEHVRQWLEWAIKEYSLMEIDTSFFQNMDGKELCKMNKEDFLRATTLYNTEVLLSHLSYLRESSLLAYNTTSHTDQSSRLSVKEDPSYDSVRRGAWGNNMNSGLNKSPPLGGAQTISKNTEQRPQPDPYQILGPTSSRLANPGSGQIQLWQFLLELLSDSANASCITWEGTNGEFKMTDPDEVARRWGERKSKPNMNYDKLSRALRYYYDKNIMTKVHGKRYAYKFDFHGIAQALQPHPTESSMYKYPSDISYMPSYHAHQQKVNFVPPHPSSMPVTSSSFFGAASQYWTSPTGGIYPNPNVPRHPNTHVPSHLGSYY
The method in brief: (§1)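 The binding signal reported is, for every hexamer, its read frequency for a factor over its read frequency for the tag-only sample. Reads came from pools of yeast-expressed, GST-fused human transcription factors on glutathione beads, barcoded with DNA and mixed with that sample, which were incubated with 200 nmole of a random double-stranded 16-mer DNA library in Tris/NaCl/DTT/glycerol buffer at room temperature for 30 min. After washing, the pools were crosslinked with 0.1% formaldehyde, proximity-ligated with BsaI/T4 ligase for 1 h at 37 °C, PCR-amplified and sequenced on an Illumina NextSeq500.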

A further experiment concerns the target T2, ELK1 (Homo sapiens, UniProt P19419 1-428).
T2 sequence: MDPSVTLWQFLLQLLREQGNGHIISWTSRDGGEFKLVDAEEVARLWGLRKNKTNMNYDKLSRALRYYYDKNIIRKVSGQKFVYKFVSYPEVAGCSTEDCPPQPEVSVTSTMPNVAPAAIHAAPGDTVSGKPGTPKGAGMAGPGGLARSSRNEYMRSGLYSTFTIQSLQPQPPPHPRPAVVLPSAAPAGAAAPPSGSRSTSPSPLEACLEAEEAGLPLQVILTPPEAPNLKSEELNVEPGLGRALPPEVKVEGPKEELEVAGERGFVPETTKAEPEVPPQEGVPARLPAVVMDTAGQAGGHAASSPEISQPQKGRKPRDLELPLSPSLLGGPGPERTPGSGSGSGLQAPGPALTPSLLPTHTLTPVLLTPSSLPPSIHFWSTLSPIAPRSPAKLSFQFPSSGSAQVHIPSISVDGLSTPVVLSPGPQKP
The method, boiled down: as §1

A further experiment has as its target T3, GABPA (Homo sapiens, UniProt Q06546 1-454).
T3 sequence: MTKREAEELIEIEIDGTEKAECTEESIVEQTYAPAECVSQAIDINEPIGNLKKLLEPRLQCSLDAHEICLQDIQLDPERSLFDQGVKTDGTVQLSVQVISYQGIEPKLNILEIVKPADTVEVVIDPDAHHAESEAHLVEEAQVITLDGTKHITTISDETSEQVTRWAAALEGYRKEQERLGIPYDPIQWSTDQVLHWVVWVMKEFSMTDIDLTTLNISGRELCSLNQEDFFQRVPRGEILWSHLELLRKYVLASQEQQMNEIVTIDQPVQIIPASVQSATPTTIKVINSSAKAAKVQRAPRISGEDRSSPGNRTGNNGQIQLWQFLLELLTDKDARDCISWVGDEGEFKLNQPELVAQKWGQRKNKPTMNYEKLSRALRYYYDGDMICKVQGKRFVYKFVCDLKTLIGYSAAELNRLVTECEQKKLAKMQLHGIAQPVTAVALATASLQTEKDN
The method in brief: as §1

Another experiment deals with T4, ERG (Homo sapiens, UniProt P11308 1-479).
T4 sequence: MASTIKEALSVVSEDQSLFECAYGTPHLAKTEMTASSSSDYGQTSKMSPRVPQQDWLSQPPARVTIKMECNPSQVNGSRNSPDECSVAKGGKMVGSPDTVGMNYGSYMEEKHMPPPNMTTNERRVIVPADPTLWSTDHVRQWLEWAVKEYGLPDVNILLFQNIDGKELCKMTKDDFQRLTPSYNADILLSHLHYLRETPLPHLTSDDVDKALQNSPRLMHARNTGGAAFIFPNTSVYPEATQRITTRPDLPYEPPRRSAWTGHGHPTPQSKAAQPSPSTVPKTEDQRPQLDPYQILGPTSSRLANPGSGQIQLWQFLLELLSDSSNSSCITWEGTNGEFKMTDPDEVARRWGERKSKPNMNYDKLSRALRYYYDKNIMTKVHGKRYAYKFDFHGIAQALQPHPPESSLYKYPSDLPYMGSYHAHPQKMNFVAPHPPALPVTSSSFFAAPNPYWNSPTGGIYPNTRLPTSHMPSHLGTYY
The method, boiled down:
as §1

The next experiment addresses ELF1 (Homo sapiens, UniProt P32519 1-619). The method, boiled down:
as §1

Another experiment concerns the target T5, EHF (Homo sapiens, UniProt Q9NZC4 1-300).
T5 sequence: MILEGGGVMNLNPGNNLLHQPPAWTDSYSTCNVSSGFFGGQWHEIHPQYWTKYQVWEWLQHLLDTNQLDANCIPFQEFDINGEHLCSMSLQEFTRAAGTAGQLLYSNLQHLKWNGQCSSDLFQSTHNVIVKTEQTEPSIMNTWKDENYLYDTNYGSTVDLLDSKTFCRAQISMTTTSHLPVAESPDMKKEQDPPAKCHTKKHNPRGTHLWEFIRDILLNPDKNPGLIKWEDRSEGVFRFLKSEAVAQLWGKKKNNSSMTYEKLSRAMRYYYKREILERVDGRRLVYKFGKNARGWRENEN
The method, boiled down:
as §1

The next experiment addresses SPI1 (Homo sapiens, UniProt P17947 1-270). The method, boiled down: as §1
For another experiment, the target named is SPIB (Homo sapiens, UniProt Q01892 1-262). The method, boiled down:
as §1

The next experiment concerns the target T6, ELK3 (Homo sapiens, UniProt P41970 1-407).
T6 sequence: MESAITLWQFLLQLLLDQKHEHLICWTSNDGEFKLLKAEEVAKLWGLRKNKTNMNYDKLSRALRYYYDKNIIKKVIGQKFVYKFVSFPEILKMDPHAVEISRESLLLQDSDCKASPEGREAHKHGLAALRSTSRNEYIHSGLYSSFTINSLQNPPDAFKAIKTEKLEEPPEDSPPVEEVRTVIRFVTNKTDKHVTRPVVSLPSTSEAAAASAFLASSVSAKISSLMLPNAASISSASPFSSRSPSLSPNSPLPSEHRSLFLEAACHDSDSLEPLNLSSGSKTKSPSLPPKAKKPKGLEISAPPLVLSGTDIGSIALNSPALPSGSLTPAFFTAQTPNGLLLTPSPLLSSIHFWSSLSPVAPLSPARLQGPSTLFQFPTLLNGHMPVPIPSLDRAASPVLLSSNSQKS
The method, boiled down:
as §1

In the next experiment the target is T7, FEV (Homo sapiens, UniProt Q99581 1-238).
T7 sequence: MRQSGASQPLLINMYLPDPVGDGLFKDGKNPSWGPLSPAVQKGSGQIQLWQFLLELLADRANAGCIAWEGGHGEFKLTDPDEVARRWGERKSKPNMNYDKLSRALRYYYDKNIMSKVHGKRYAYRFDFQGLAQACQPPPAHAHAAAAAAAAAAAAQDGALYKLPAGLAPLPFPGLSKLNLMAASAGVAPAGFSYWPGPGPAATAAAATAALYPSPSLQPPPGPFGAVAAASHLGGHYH
The method in brief:
as §1

The target in a further experiment is ETV5 (Homo sapiens, UniProt P41161 1-510). The method in brief: as §1
Sequence of ETV5 (P41161 whole entry): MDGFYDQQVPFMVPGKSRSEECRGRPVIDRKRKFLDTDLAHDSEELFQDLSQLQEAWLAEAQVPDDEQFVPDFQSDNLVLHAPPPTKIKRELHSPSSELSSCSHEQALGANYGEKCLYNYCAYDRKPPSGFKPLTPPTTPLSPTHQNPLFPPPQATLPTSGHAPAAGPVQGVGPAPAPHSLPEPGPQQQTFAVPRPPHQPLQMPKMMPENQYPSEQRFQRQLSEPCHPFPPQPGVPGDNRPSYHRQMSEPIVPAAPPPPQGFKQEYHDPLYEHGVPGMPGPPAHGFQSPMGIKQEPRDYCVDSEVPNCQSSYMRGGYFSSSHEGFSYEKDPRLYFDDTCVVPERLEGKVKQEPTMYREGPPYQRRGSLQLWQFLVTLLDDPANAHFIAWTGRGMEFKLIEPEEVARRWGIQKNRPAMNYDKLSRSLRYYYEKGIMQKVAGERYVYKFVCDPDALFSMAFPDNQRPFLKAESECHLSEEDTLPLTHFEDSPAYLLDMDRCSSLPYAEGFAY
The target of another experiment is T8, SPIC (Homo sapiens, UniProt Q8N5J4 1-248).
T8 sequence: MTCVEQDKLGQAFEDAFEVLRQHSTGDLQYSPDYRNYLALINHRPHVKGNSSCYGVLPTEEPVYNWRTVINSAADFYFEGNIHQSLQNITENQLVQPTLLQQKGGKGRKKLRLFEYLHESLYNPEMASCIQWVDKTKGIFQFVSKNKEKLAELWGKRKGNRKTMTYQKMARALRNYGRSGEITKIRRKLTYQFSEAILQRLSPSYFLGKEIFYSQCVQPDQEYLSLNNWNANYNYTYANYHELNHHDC
The method in brief:
as §1

The next experiment addresses ELF4 (Homo sapiens, UniProt Q99607 1-663). The method in brief:
as §1

For the next experiment, the target named is T9, ELK4 (Homo sapiens, UniProt P28324-2 1-405).
T9 sequence: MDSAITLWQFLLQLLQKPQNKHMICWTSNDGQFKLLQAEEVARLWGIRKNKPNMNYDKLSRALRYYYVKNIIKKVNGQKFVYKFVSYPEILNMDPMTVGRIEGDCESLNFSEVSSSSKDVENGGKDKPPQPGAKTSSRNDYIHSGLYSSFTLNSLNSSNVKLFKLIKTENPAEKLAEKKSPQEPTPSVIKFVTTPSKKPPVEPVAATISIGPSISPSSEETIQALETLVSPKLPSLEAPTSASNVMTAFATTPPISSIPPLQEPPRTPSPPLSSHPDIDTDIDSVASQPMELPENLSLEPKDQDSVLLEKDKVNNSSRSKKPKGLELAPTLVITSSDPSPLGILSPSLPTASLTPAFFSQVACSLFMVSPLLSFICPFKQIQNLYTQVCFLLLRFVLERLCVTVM
The method in brief: as §1

The target in a further experiment is T10, ETV2 (Homo sapiens, UniProt O00321 1-342).
T10 sequence: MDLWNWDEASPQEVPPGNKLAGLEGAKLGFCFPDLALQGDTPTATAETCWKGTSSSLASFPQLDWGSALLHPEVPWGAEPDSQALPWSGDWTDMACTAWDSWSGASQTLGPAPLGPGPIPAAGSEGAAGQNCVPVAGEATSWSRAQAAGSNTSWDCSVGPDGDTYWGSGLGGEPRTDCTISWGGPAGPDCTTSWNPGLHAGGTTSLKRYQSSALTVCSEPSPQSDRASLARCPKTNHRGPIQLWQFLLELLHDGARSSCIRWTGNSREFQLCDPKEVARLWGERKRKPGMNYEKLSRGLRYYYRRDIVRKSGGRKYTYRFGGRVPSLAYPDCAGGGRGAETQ
The method, boiled down: as §1

The next experiment has as its target T11, ELF3 (Homo sapiens, UniProt P78545 1-371).
T11 sequence: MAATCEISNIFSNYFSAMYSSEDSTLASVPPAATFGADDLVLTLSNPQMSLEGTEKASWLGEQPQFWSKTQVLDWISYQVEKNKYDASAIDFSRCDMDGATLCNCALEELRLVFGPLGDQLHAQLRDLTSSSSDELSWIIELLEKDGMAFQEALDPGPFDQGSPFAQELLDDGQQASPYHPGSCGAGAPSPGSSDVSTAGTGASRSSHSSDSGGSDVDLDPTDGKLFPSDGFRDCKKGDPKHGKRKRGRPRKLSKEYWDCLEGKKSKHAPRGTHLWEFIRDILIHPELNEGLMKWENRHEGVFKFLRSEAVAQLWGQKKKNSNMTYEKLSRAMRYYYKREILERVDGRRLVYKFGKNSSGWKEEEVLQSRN
The method in brief:
as §1

The next experiment concerns the target ETV1 (Homo sapiens, UniProt P50549 1-477). The method in brief:
as §1

Sequence of ELF1 (P32519 whole entry): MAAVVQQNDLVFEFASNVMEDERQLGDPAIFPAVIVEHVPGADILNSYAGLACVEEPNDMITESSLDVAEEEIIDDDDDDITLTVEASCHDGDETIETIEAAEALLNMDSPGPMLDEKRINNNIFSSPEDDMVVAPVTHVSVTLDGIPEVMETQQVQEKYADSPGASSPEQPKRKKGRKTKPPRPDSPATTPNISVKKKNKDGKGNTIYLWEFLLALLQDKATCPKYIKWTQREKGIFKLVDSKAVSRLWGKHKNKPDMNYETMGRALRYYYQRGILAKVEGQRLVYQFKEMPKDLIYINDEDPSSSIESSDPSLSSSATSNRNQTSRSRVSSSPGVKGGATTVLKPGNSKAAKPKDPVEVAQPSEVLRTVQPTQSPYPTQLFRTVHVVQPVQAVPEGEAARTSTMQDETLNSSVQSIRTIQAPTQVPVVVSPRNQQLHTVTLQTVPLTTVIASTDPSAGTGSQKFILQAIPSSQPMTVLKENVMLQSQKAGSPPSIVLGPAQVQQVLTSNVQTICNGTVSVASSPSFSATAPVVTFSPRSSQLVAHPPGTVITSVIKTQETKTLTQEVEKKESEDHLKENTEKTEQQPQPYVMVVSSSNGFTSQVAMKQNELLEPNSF
Sequence of ETV1 (P50549 whole entry): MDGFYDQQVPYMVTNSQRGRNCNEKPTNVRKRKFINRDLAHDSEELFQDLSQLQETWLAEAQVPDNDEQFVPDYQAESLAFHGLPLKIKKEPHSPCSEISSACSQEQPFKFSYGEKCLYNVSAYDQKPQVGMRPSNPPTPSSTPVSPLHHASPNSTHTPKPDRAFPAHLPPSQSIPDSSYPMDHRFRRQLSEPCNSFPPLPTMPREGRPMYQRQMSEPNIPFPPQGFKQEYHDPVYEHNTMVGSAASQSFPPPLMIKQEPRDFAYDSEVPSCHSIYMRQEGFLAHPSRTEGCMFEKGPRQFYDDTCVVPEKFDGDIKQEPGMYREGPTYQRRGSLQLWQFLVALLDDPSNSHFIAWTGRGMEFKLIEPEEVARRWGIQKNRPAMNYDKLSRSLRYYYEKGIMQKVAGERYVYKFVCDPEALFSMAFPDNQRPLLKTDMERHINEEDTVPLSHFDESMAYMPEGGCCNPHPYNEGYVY
Sequence of SPIB (Q01892 whole entry): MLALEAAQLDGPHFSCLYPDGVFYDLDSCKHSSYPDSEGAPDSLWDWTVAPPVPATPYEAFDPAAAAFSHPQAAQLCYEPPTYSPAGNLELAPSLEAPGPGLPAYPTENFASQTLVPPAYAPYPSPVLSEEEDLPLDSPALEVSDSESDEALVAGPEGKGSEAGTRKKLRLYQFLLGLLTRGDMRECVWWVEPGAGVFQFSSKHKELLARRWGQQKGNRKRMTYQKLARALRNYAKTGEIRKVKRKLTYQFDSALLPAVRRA
Sequence of ELF4 (Q99607 whole entry): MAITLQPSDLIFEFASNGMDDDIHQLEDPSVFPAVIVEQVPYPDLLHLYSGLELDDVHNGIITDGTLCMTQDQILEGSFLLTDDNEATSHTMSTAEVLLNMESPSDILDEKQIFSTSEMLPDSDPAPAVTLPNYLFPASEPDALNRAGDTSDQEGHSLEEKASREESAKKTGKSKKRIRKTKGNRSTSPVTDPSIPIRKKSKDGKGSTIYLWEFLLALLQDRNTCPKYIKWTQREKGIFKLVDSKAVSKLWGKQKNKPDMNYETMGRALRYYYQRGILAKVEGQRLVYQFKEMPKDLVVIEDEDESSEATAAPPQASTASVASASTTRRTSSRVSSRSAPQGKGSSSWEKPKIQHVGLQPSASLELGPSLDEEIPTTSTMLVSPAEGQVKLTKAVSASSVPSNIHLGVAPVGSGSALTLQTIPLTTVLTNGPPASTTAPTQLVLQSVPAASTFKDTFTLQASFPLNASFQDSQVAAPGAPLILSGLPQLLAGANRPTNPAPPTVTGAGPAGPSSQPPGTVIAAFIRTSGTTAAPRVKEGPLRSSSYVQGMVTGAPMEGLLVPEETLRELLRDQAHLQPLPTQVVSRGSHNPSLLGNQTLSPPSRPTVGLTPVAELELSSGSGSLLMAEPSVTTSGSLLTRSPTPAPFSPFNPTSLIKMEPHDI

Take CAAACC: the binding signal was 1.16 fold enrichment (6-mer frequency, TF over GST control) with FLI1; 1.15 fold enrichment (6-mer frequency, TF over GST control) in the experiment with ELK1; 1.11 fold enrichment (6-mer frequency, TF over GST control) with GABPA; 1.16 fold enrichment (6-mer frequency, TF over GST control) with ERG; 1.13 fold enrichment (6-mer frequency, TF over GST control) in the experiment with ELF1; 1.05 fold enrichment (6-mer frequency, TF over GST control) with EHF. The binding signal with SPI1 is 1.15 fold enrichment (6-mer frequency, TF over GST control); with SPIB, 1.06 fold enrichment (6-mer frequency, TF over GST control); in the experiment with ELK3 it was 1.15 fold enrichment (6-mer frequency, TF over GST control); in the experiment with FEV it was 1.18 fold enrichment (6-mer frequency, TF over GST control); with ETV5, 1.05 fold enrichment (6-mer frequency, TF over GST control); with SPIC, 1.06 fold enrichment (6-mer frequency, TF over GST control). The binding signal was 1.2 fold enrichment (6-mer frequency, TF over GST control) in the experiment with ELF4; 1.05 fold enrichment (6-mer frequency, TF over GST control) in the experiment with ELK4; 1.12 fold enrichment (6-mer frequency, TF over GST control) with ETV2; 1.15 fold enrichment (6-mer frequency, TF over GST control) in the experiment with ELF3; 1.18 fold enrichment (6-mer frequency, TF over GST control) with ETV1.
Consider GCGACC, for which the binding signal was 1.09 fold enrichment (6-mer frequency, TF over GST control) in the experiment with FLI1; 1.11 fold enrichment (6-mer frequency, TF over GST control) with ELK1; 1.09 fold enrichment (6-mer frequency, TF over GST control) with GABPA; 1.17 fold enrichment (6-mer frequency, TF over GST control) with ERG; 1.15 fold enrichment (6-mer frequency, TF over GST control) with ELF1; 1.2 fold enrichment (6-mer frequency, TF over GST control) with EHF. Moreover, the binding signal with SPI1 was 1.07 fold enrichment (6-mer frequency, TF over GST control); with SPIB, 1.08 fold enrichment (6-mer frequency, TF over GST control); with ELK3, 1.02 fold enrichment (6-mer frequency, TF over GST control); with FEV, 1.19 fold enrichment (6-mer frequency, TF over GST control); with ETV5, 1.09 fold enrichment (6-mer frequency, TF over GST control); with SPIC it was 1.2 fold enrichment (6-mer frequency, TF over GST control). The binding signal with ELF4 is 1.25 fold enrichment (6-mer frequency, TF over GST control); in the experiment with ELK4, 1.03 fold enrichment (6-mer frequency, TF over GST control); with ETV2 it was 1.26 fold enrichment (6-mer frequency, TF over GST control); with ELF3, 1.08 fold enrichment (6-mer frequency, TF over GST control); with ETV1, 1.06 fold enrichment (6-mer frequency, TF over GST control).
